Test results: the supplement of paper PMC10849652
Of roughly 7,900 targets only a part is listed; those with a hit were picked by preference. About 0.6% of all pairs of compound and target were hits.

compound: c1cn2cc(-c3ccc4cn[nH]c4c3)nc(Nc3ccc(N4CCOCC4)cc3)c2n1 [entospletinib]; test: log2 fold change, soluble protein after heating vs DMSO (PISA); higher = thermal stabilisation; K562 cells, 10 uM, 30 min; active = over 0.2 and 3.5 SD of the protein, either way, in both replicates (recomputed)
Procedure, shortened: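 Soluble protein was defined as the supernatant after 21,000xg for 90 min. It came from K562 cells at 2×10^6 cells/mL given 10 μM compound for 30 min, heated in aliquots for 3 min across 48°C-58°C, pooled, and extracted in PBS with 0.5% NP-40 at 4°C, and was quantified by TMTpro 16plex LC-MS/MS with equalised channel sums. Thermal stability against control samples, from duplicates, is reported as log2 fold change.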

Sequence of UniProt Q13428 (Q13428 whole entry, looked up): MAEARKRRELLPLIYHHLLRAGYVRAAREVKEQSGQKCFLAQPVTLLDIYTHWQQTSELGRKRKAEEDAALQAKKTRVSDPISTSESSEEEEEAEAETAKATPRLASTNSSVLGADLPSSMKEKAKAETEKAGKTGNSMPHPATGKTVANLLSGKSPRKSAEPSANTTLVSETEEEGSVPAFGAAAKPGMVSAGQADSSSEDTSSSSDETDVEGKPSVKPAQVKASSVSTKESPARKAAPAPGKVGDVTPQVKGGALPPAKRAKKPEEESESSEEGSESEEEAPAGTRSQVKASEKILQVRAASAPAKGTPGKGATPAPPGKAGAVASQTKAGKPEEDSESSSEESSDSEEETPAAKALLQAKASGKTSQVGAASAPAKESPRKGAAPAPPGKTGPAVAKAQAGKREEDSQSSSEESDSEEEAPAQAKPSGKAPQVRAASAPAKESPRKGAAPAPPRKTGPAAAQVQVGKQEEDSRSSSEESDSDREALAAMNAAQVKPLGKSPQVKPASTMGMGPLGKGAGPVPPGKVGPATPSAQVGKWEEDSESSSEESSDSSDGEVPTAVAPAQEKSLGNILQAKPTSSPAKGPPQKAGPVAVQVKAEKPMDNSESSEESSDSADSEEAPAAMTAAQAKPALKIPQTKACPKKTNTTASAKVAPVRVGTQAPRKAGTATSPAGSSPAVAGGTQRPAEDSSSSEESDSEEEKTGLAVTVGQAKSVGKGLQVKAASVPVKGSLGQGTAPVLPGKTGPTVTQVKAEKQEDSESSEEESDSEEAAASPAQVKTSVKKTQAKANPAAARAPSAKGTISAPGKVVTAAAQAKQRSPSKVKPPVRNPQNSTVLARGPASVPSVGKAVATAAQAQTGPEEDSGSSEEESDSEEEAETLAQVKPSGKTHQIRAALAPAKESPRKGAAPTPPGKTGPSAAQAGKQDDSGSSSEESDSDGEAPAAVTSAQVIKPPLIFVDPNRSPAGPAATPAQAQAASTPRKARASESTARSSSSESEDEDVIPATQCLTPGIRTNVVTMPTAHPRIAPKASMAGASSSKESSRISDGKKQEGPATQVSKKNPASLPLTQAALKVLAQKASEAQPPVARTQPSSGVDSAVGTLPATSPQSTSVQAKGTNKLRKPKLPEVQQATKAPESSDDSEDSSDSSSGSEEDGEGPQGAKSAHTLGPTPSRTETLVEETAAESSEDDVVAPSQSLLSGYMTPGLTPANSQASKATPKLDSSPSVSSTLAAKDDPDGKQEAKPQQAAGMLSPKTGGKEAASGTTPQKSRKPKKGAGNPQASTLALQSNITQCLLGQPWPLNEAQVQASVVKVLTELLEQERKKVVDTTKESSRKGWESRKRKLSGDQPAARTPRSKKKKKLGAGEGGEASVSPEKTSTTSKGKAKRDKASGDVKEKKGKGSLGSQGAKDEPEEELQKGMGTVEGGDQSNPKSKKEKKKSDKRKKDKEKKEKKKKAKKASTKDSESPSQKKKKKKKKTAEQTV
Sequence of UniProt Q5T5C0 (Q5T5C0 whole entry, looked up): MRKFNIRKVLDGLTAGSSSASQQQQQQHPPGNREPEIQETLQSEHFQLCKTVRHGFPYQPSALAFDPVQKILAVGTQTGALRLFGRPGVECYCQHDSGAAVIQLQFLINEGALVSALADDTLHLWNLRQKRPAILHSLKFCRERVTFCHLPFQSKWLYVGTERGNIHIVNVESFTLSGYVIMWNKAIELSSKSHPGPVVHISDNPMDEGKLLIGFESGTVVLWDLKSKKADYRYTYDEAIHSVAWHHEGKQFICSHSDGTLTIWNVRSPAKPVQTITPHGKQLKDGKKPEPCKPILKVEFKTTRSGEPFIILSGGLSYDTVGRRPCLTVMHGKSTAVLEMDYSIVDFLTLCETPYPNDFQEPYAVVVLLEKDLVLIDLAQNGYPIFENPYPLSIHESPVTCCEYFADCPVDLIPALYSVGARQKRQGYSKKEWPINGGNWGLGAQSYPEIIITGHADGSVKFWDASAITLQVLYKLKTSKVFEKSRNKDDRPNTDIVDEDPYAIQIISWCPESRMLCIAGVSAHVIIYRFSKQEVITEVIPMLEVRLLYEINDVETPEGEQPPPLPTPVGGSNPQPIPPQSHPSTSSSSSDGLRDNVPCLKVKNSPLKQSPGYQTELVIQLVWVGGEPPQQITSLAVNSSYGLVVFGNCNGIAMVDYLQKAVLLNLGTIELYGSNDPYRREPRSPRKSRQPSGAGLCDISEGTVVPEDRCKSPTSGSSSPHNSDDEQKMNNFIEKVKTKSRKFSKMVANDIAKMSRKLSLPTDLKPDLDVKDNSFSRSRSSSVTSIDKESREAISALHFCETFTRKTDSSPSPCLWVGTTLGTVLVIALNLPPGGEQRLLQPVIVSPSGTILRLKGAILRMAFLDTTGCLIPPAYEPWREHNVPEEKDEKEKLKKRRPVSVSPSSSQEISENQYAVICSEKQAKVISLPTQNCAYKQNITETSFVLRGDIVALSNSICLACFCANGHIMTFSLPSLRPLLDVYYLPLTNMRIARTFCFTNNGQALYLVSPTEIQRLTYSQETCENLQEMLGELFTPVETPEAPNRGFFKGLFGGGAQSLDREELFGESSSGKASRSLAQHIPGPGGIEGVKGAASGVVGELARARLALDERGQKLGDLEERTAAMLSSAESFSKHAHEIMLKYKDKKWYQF
Sequence of UniProt Q9BYX2 (Q9BYX2 whole entry, looked up): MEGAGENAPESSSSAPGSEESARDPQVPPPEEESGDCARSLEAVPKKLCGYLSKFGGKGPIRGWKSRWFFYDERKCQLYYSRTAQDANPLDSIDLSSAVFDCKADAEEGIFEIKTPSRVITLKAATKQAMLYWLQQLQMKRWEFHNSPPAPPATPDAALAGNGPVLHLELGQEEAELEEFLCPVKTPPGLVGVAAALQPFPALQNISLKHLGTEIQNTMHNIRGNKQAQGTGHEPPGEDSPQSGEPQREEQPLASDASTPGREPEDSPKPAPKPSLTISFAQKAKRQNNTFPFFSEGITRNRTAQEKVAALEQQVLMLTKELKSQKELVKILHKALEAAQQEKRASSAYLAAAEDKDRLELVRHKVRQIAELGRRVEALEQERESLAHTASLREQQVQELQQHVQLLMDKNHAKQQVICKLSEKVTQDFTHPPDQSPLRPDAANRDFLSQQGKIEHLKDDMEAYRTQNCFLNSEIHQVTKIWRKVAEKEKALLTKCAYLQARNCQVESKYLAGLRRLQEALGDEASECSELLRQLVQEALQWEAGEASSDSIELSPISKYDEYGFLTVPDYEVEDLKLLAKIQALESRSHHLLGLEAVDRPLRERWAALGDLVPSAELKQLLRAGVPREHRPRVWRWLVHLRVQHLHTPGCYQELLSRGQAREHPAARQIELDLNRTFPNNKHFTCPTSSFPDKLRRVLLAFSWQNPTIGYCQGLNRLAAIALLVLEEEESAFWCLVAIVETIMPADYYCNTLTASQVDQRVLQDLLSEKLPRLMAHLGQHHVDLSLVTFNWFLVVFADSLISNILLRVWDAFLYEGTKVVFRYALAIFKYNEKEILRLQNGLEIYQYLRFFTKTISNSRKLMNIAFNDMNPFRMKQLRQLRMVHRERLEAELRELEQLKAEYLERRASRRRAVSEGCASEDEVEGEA
Sequence of UniProt P55061 (P55061 whole entry, looked up): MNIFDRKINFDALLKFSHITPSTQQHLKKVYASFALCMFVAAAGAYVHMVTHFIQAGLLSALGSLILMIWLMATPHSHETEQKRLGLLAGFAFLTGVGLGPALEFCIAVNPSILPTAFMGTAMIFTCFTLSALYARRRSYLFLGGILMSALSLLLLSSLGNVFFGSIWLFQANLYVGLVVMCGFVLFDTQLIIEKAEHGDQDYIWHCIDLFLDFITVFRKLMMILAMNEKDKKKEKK
Sequence of UniProt Q9UNH7 (Q9UNH7 whole entry, looked up): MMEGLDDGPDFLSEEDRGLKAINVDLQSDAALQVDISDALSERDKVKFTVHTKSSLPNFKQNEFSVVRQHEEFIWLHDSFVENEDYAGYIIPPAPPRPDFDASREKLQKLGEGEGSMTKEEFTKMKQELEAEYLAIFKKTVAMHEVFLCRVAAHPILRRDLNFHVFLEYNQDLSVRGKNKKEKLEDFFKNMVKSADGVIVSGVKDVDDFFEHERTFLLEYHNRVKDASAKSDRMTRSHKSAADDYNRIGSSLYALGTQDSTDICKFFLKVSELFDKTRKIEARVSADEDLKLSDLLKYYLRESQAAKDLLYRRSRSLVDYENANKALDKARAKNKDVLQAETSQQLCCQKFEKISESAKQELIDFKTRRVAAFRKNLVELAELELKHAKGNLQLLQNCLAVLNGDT
Sequence of UniProt Q9Y5J6 (Q9Y5J6 whole entry, looked up): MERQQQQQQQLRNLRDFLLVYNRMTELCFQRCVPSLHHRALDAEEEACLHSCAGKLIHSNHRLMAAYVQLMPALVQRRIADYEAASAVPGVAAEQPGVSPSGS
Sequence of UniProt Q969X1 (Q969X1 whole entry, looked up): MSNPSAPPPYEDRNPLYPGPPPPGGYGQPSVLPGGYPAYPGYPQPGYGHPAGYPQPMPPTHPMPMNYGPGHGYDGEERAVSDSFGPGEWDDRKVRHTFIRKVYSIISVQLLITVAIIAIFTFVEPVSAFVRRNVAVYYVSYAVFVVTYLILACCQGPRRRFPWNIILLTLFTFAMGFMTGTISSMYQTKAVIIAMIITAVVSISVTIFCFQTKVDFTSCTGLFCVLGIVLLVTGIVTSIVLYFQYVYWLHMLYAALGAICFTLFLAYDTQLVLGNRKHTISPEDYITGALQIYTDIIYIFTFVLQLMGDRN
Sequence of UniProt P62318 (P62318 whole entry, looked up): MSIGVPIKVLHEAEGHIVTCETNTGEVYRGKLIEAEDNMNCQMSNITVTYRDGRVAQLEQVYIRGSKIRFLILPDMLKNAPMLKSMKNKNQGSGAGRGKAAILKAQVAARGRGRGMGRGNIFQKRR
Sequence of UniProt Q9Y5L4 (Q9Y5L4 whole entry, looked up): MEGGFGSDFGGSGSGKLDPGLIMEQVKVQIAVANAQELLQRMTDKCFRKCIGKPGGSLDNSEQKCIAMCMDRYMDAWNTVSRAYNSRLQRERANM
Sequence of UniProt Q9BYN0 (Q9BYN0 whole entry, looked up): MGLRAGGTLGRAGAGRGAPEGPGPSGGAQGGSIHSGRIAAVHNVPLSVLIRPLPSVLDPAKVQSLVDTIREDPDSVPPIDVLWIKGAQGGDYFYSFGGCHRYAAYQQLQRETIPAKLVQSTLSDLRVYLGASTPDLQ

log2 fold change, inactive:
STAM2 (UniProt O75886) 0.052
TENT5C (UniProt Q5VWP2) 0.019
TM7SF3 (UniProt Q9NS93) -0.081
SYF2 (UniProt O95926) 0.143
SLC46A1 (UniProt Q96NT5) 0.078
TBC1D2 (UniProt Q9BYX2) -0.015
SLC35A1 (UniProt P78382) -0.142
TGFBI (UniProt Q15582) 0.063
STEAP3 isoform 2 (UniProt Q658P3) -0.038
SURF1 (UniProt Q15526) 0.029
STK39 (UniProt Q9UEW8) -0.007
TBC1D23 (UniProt Q9NUY8) -0.045
TIMM13 (UniProt Q9Y5L4) -0.086
SRPRB (UniProt Q9Y5M8) -0.052
SLC29A3 (UniProt Q9BZD2) 0.023
SP2 (UniProt Q02086) 0.07
TIMM10B (UniProt Q9Y5J6) 0.045
TMBIM6 isoform 2 (UniProt P55061) -0.038
TARBP1 (UniProt Q13395) 0.043
SRSF3 (UniProt P84103) 0.153
TAOK3 (UniProt Q9H2K8) -0.016
SLC30A10 (UniProt Q6XR72) 0.01
SNX6 (UniProt Q9UNH7) -0.019
STOM (UniProt P27105) 0.048
THYN1 (UniProt Q9P016) 0.011
TIMM21 (UniProt Q9BVV7) 0.017
STXBP5 (UniProt Q5T5C0) 0.01
STX7 (UniProt O15400) 0.02
TBCD (UniProt Q9BTW9) -0.03
SPINDOC (UniProt Q9BUA3) 0.018
SRXN1 (UniProt Q9BYN0) -0.079
TCOF1 isoform 4 (UniProt Q13428) 0.001
SNRPD3 (UniProt P62318) 0.01
TMBIM1 (UniProt Q969X1) -0.019
TCOF1 isoform 3 (UniProt Q13428) 0.399
